How the values were obtained:
[1] = molecular target: T1, Serine/threonine-protein kinase TBK1 (Homo sapiens) (UniProt Q9UHD2); conditions: at 1 µM;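 note: values are mean inhibition of TBK1, screened as part of the GSK published kinase inhibitor set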
T1 sequence (whole entry): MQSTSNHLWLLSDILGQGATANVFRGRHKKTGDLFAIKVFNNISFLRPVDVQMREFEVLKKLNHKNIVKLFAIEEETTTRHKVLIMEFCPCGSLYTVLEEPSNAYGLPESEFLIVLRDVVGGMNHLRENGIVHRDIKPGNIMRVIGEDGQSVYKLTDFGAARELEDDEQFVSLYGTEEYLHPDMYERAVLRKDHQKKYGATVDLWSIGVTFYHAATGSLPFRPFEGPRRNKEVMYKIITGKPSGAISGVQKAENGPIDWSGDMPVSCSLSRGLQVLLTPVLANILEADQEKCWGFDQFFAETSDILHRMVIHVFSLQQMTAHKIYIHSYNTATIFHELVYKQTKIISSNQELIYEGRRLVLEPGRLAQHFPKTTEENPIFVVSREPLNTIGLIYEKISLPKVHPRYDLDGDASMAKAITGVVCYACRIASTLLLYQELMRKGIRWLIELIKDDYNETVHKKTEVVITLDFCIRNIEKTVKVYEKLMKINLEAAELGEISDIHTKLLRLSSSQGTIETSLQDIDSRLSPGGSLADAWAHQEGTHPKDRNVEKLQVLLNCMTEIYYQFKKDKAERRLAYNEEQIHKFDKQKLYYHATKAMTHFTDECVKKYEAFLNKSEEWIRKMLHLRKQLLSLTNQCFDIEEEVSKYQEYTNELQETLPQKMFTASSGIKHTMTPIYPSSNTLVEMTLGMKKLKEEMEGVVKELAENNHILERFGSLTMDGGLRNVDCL

[2] = molecular target: T2, Testis-specific serine/threonine-protein kinase 1 (Homo sapiens) (UniProt Q9BXA7); conditions: at 0.1 µM
T2 sequence (whole entry): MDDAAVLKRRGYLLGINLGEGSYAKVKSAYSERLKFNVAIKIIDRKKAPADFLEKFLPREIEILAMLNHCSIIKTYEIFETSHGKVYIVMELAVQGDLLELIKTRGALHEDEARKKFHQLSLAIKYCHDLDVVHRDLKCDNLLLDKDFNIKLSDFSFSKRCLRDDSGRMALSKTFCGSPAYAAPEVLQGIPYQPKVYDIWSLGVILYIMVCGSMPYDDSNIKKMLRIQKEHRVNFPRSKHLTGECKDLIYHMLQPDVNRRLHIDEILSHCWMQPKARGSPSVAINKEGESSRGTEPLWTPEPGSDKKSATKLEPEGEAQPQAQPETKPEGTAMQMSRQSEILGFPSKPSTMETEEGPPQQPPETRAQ

[3] = molecular target: T2, Testis-specific serine/threonine-protein kinase 1 (Homo sapiens); conditions: at 1 µM
[4] = molecular target: T3, Testis-specific serine/threonine-protein kinase 2 (Homo sapiens) (UniProt Q96PF2); conditions: at 0.1 µM
T3 sequence (whole entry): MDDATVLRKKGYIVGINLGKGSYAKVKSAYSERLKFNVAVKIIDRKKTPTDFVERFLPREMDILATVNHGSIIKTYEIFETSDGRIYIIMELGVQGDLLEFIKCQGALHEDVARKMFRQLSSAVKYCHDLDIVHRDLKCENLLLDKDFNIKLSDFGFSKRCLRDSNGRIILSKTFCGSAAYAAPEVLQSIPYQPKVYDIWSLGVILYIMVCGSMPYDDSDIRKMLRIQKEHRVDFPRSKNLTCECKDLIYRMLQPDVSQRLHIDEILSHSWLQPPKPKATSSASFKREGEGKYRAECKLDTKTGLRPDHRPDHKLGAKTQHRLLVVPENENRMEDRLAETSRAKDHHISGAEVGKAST

[5] = molecular target: T3, Testis-specific serine/threonine-protein kinase 2 (Homo sapiens); conditions: at 1 µM
[6] = molecular target: Casein kinase I isoform alpha (Homo sapiens) (UniProt P48729); conditions: at 0.1 µM
[7] = molecular target: Casein kinase I isoform alpha (Homo sapiens) (UniProt P48729); conditions: at 1 µM
[8] = molecular target: Casein kinase I isoform gamma-1 (Homo sapiens) (UniProt Q9HCP0); conditions: at 0.1 µM
[9] = molecular target: Casein kinase I isoform gamma-1 (Homo sapiens) (UniProt Q9HCP0); conditions: at 1 µM
[10] = molecular target: Casein kinase I isoform gamma-2 (Homo sapiens) (UniProt P78368); conditions: at 0.1 µM
[11] = molecular target: Casein kinase I isoform gamma-2 (Homo sapiens) (UniProt P78368); conditions: at 1 µM
[12] = molecular target: Casein kinase I isoform gamma-3 (Homo sapiens) (UniProt Q9Y6M4); conditions: at 0.1 µM
[13] = molecular target: Casein kinase I isoform gamma-3 (Homo sapiens) (UniProt Q9Y6M4); conditions: at 1 µM
[14] = molecular target: Cyclin-dependent kinase 1 (Homo sapiens) (UniProt P06493); conditions: at 0.1 µM
[15] = molecular target: Cyclin-dependent kinase 1 (Homo sapiens) (UniProt P06493); conditions: at 1 µM
[16] = molecular target: Cyclin-dependent kinase 2 (Homo sapiens) (UniProt P24941); conditions: at 0.1 µM
[17] = molecular target: Cyclin-dependent kinase 2 (Homo sapiens) (UniProt P24941); conditions: at 1 µM
[18] = molecular target: Cyclin-dependent kinase 2 (Homo sapiens) (UniProt P24941); conditions: at 0.1 µM; remark: listed apart in the source
[19] = molecular target: Cyclin-dependent kinase 2 (Homo sapiens) (UniProt P24941); conditions: at 1 µM; remark: listed apart in the source
[20] = molecular target: CDK3/Cyclin E (Homo sapiens) (UniProt P24864+Q00526); conditions: at 0.1 µM;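 note: reported percentages are mean inhibition values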
CDK3/Cyclin E (Homo sapiens), sequence (P24864 whole entry, looked up): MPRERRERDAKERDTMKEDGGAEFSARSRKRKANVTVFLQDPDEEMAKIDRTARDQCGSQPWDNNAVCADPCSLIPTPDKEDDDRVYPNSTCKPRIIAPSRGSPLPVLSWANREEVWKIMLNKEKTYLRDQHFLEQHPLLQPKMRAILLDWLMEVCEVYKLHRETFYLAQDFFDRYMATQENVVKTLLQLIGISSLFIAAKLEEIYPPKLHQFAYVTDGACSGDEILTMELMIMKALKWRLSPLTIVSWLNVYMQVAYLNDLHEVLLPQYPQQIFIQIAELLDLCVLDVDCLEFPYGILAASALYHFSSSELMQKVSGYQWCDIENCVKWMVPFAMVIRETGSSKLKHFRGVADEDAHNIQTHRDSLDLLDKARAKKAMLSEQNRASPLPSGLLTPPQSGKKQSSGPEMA
CDK3/Cyclin E (Homo sapiens), sequence (Q00526 whole entry, looked up): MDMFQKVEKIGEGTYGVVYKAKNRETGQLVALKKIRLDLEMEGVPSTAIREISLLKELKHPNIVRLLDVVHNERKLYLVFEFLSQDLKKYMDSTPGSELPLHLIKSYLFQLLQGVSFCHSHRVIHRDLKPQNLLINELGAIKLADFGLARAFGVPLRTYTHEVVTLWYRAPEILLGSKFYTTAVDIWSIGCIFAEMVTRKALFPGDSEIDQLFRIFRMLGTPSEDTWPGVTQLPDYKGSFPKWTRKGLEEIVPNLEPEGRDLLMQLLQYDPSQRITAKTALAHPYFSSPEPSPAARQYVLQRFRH

Cyclin-dependent kinase 1 (Homo sapiens), sequence (P06493 whole entry, looked up): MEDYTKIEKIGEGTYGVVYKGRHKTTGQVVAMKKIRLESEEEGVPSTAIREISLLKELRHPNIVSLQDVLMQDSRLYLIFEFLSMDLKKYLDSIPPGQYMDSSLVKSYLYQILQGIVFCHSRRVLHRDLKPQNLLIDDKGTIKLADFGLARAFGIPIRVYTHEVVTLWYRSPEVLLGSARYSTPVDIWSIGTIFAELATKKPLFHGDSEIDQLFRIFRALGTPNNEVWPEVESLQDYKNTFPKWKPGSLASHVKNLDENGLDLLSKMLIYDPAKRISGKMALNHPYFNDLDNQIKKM
Casein kinase I isoform gamma-3 (Homo sapiens), sequence (Q9Y6M4 whole entry, looked up, canonical isoform): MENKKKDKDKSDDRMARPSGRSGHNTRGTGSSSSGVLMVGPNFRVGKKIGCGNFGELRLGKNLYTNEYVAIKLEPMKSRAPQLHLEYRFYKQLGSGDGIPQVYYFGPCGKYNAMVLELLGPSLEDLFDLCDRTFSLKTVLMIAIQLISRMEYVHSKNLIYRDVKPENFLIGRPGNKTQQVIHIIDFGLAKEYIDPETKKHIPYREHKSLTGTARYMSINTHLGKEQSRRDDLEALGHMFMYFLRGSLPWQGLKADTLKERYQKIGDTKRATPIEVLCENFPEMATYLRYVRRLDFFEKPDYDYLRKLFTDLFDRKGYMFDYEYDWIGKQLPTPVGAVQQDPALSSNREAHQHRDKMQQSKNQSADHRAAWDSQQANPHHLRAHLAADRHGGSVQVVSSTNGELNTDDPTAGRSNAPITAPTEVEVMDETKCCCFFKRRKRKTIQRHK
Casein kinase I isoform gamma-2 (Homo sapiens), sequence (P78368 whole entry, looked up, canonical isoform): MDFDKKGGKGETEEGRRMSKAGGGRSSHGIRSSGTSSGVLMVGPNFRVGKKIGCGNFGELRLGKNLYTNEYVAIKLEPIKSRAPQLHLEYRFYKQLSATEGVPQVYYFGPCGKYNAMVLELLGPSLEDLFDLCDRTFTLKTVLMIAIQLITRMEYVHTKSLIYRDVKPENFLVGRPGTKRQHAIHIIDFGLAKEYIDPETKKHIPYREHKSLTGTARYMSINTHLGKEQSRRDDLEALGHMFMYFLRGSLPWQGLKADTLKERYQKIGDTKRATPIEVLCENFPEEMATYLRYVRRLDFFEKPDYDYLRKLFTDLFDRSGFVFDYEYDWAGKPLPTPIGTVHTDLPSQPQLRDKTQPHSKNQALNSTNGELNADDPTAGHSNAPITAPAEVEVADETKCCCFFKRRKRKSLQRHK
Casein kinase I isoform gamma-1 (Homo sapiens), sequence (Q9HCP0 whole entry, looked up, canonical isoform): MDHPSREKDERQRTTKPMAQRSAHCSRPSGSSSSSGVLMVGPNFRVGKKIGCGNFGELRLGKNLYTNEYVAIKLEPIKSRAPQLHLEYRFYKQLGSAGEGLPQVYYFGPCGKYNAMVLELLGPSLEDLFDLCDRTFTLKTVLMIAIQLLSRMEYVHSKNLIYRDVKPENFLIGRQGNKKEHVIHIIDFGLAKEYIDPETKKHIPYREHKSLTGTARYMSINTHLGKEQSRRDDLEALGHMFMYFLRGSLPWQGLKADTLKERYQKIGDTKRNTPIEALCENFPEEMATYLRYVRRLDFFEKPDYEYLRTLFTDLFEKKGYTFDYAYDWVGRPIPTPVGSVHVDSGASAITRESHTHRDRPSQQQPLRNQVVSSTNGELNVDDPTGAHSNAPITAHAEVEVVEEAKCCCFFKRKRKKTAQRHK
Casein kinase I isoform alpha (Homo sapiens), sequence (P48729 2-337 limits assumed): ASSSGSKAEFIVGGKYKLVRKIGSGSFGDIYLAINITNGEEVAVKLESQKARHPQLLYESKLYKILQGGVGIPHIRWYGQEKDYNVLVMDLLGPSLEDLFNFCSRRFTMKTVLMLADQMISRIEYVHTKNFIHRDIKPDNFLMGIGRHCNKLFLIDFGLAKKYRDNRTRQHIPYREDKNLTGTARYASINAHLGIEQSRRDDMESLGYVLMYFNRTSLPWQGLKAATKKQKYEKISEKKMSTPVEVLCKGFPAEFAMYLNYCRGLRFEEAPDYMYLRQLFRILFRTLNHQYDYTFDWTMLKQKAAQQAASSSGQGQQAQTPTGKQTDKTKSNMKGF

Structure (SMILES)	inhibition [1] [%]	inhibition [2] [%]	inhibition [3] [%]	inhibition [4] [%]	inhibition [5] [%]	inhibition [6] [%]	inhibition [7] [%]	inhibition [8] [%]	inhibition [9] [%]	inhibition [10] [%]	inhibition [11] [%]	inhibition [12] [%]	inhibition [13] [%]	inhibition [14] [%]	inhibition [15] [%]	inhibition [16] [%]	inhibition [17] [%]	inhibition [18] [%]	inhibition [19] [%]	inhibition [20] [%]
COc1ccc(-c2ccncc2)cc1C(N)=O	2.44	5.12	3.57	3.23	1.75	4.33	10.2	3.94	4.04	3.53	3.82	3.17	1.39	2.26	0.88	3.39	2.68	3.05	4.66	-2.82
Fc1cccc(COc2ccc(Nc3ncnc4cc(-c5ccc[nH]5)sc34)cc2Cl)c1	3.65	2.48	2.76	1.09	2.13	0.63	0.84	-1.43	-0.95	-1.97	-1.46	-2.89	-1.56	-1.89	1.88	-1.97	-1.57	-0.46	2.07	3.58
CN(C)c1cc2c(Nc3ccc4nc(Cc5ccccc5)[nH]c4c3)ncnc2cn1	4.24	5.14	5.29	4.42	3.59	3.65	6.31	4.21	5.5	3.69	5.2	3.73	4.56	-0.43	1.6	2.83	6.58	4.49	5.71	3.16
N#Cc1c(NC(=O)c2cccc3ccccc23)sc2c1CCCC2	6.64	3.39	2.26	0.88	0.92	-0.66	2.15	2.73	2.82	2.2	3.02	2.06	2.66	1.07	5.24	4.98	0.97	5.24	6.76	2.56
CC1=C(C(=O)Nc2ccc3[nH]ncc3c2)C(c2ccc(Cl)c(Cl)c2)CC(=O)N1 (stereo not given)	0.46	2.84	-0.6	1.93	-1.29	-1.74	1.97	0.83	1.68	0.32	1.4	-0.44	1.59	-0.56	-1.08	0.45	4.04	-0.59	3.25	-0.69
CC1=C(C(=O)Nc2ccc3[nH]ncc3c2)C(c2ccc3ccccc3c2)CC(=O)N1 (stereo not given)	4.09	1.35	1.04	1.35	0.44	1.57	3.29	1.69	3.15	1.16	1.9	0.93	3.24	0.76	2.25	2.98	9.64	3.36	14.2	0.42
NS(=O)(=O)c1cccc(-c2ccc3c(NC(=O)C4CC4)n[nH]c3c2)c1	0.44	-0.2	-0.47	-0.61	-0.16	4.11	4.53	-0.89	0.05	-0.75	-1.38	-0.89	2.47	0.37	1.15	0.27	-6.96	0.15	3.36	0.71
Cc1nn(C)c2cc(N(C)c3ccnc(Nc4cccc(S(N)(=O)=O)c4)n3)ccc12	10.3	3.95	5.39	1.61	2.71	0.9	0.72	2.37	2.59	1.72	2.93	0.54	3.06	0.25	5.8	-0.61	2.33	2.2	8.5	1.91
COc1cc2c(cc1Nc1nc(N3CCc4ccccc43)c3cc[nH]c3n1)N(C(=O)CN(C)C)CC2	5.19	10.2	19.2	9.19	13.6	6.69	2.45	1.43	3.55	0.72	2.57	0.55	4.52	0.08	1.02	0.42	-1.8	1.6	1.6	0.81
CS(=O)(=O)CCN(CC#N)Cc1ccc(-c2ccc3ncnc(Nc4ccc(OCc5cccc(F)c5)c(Cl)c4)c3c2)o1	1.61	1.37	1.5	0.63	1.39	1	2.88	-2.14	-3.1	-1.98	-2.18	-1.66	-4.35	-3.13	-3.04	-1.63	-2.87	-2.44	-4.09	-2.24
CCN1CCC(CC(=O)Nc2n[nH]c3nc(-c4cccs4)c(Br)cc23)CC1	1.1	-1.56	-1.9	-1.62	-1.24	0.63	-0.71	-2.56	-1.74	-1.74	-0.99	-2.3	0.47	0.69	5	0.61	6.41	-0.6	5.24	-0.39
O=C1NC(=O)C(c2cccc(Cl)c2)=C1Nc1ccc(O)c(Cl)c1	23.9	1.11	1.63	-0.57	0.16	1.72	9.44	0.2	1.3	0.09	0.54	1.06	0.9	0.73	7.55	1.84	6.86	2.79	10.6	3.01
COc1cc(C=NNc2ncnc3c2cnn3-c2ccccc2)ccc1O	21.5	5.71	1.92	1.3	-1.3	4.04	6.98	1.27	3.26	2.04	18.1	1.55	5.99	6.11	35.8	6.03	42.1	2.88	13.7	2.09
